assay: binders of probe aHhip on microarray, primary screen, stem cell growth factor project, biochemical, small-molecule microarray, fluorescence 635/667 (AID 1087); details: higher = more signal;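 also: score merges spot fluorescence at 667nm with spot signal to noise ratio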

| Structure (SMILES) | composite z-score |
| --- | --- |
| CCC(CC)C(O)C1C=CC2C(=O)N(C)C(=O)C2N1N1CCCCC1 (stereo not drawn) | 0.281 |
| CCCC[C@@H]1C[C@H]1[C@@H](NC(=O)c1ccc(C(F)(F)F)cc1)c1ccc(C(=O)OC)cc1 | 2.46 |
| C=CCN1C(=O)[C@]2(O[C@H](CCn3cc([C@H](O)c4ccccc4)nn3)[C@@H]([Si](C)(C)c3ccc(OC)cc3)[C@@H]2C)c2cc(N3C(=O)c4cccc5cccc3c45)ccc21 | -0.256 |
| COc1ccc([Si](C)(C)[C@H]2[C@H](CCO)O[C@@]3(C(=O)N(Cc4ccccc4)c4ccc(N(C=O)c5ccccc5)cc43)[C@@H]2C)cc1 | -0.0994 |
| COCCOC(=O)N1C(=O)[C@@]2(c3cc(C#Cc4ccc(OC)cc4)ccc31)[C@H](C(=O)Nc1nc3ccccc3s1)[C@H]1C(=O)O[C@H](c3ccccc3)[C@H](c3ccccc3)N1[C@@H]2c1ccccc1OCCO | -0.283 |
| CN(C)C(=O)[C@]1(Cc2ccccc2)N=C(c2ccc(OCCCO)cc2)O[C@@H]1c1ccccc1 | 0.127 |
| CCCCC(=C=CC[C@H](O)c1ccc(OCCO)cc1)C[C@H](O)c1ccccn1 | 0.0854 |
| Cc1ccc(S(=O)(=O)N2[C@@H](c3ccccc3)C(C(=O)O)=CC[C@H]2c2ccc(C#N)cc2)cc1 | -0.265 |
